# Data taken from PubChem BioAssay.
# Records with an inconclusive call do not appear. The source made the active and inactive calls. Rule as the data show it, unless noted: active = inhibition above about 80%; inactive = the rest.
# What was measured:
# [1] = growth inhibition of DIPG glioma cells, dose response, cell-based, SU-DIPG-XVII, MIPE5.0, CellTiter-Glo, qHTS (AID 1347060; cut-off not given, nearly all actives have AC50 up to about 26 µM;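 as to AC50: cells exposed to compound for 48 hours before viability readout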); details: SU-DIPG-XVII viability, CellTiter-Glo ATP luminescence
# [2] = growth inhibition of DIPG glioma cells, dose response, cell-based, SU-DIPG-XIII, MIPE5.0, CellTiter-Glo, qHTS (AID 1347064; cut-off not given, nearly all actives have AC50 up to about 23 µM;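 as to AC50: cells exposed to compound for 48 hours before the viability read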); details: SU-DIPG-XIII viability, CellTiter-Glo ATP luminescence
# [3] = viability loss in pontine glioma line – cell-based, SU-DIPG-XXV, MIPE5.0, CellTiter-Glo, qHTS, dose response (AID 1347065; cut-off not given, nearly all actives have AC50 up to about 26 µM;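 also: cells exposed to compound for 48 hours before ATP readout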); details: CellTiter-Glo ATP luminescence
# [4] = JHH-DIPG-1 glioma cell viability, MIPE5.0 library, CellTiter-Glo luminescence, qHTS (AID 1347067; cut-off not given, nearly all actives have AC50 up to about 26 µM;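 also: cells exposed to compound for 48 hours before readout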); details: JHH-DIPG-1 glioma viability, CellTiter-Glo ATP luminescence
# [5] = SU-DIPG-XXV glioma cell viability, MIPE5.0 library, qHTS (AID 1347068; cut-off not given, nearly all actives have IC50 up to about 30 µM;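 as to IC50: cells exposed to compound for 48 hours before viability readout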)
# [6] = sensitizers of A549 cells to miR-34 induction, primary screen, imaging, A549 dox-inducible miR-34, nuclei and caspase counts (AID 1347080;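 active = compounds whose cell count with miR-34 switched on is under 0.7 times the count with it off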); details: A549 miR-34 inducible, Hoechst nuclei count, 48 h
# [7] = survival rescue of mitochondrial mutant cells in low glucose, primary screen, MELAS cybrids, Rieske KO mouse fibroblasts, CellTiter-Glo (AID 1508586;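 active = mean z-score across replicates of 1.96 or higher in either the MELAS or the Rieske mutant cell line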;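 also: z relative to plate mean and SD of compound and empty wells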)
# [8] = LFS_MB_P medulloblastoma growth inhibition, cell-based, chromothripsis tumors, cisplatin or BGB combos (AID 1671449); details: LFS_MB_P medulloblastoma cells;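 also: cells exposed for 96 hours; 0% = vehicle DMSO and 100% = killing by high DMSO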
# [9] = HDN33 neuroblastoma growth inhibition, cell-based, chromothripsis tumors, cisplatin or BGB combos (AID 1671450); details: HDN33 neuroblastoma cells, stronger effect = higher value;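 also: cells exposed to compound for four days; 0% = vehicle DMSO and 100% = cell killing by high DMSO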
# [10] = ICB984 medulloblastoma cell growth inhibition, synergistic combos for chromothripsis tumors, cisplatin or BGB combos (AID 1671451; call rule not given here;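 also: cells exposed for 96 hours before readout; 0% = vehicle DMSO and 100% = killing by high DMSO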); details: ICB984 medulloblastoma cells, drug combinations, stronger effect = higher value
# [11] = LFS_MB_1R medulloblastoma cell growth inhibition, synergistic combos for chromothripsis tumors, cisplatin or BGB combos (AID 1671452); details: LFS_MB_1R medulloblastoma cells, stronger effect = higher value;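 also: cells exposed for 96 hours before readout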
# [12] = HTB85 osteosarcoma cell growth inhibition, synergistic combos for chromothripsis tumors, BGB or cisplatin IC20 combos (AID 1671453); details: HTB85 osteosarcoma cells, drug combinations, stronger effect = higher value;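 also: cells exposed for 96 hours before readout; 0% = vehicle DMSO and 100% = high DMSO killing control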
# [13] = CRL2098 osteosarcoma cell growth inhibition, synergistic combos for chromothripsis tumors, BGB or cisplatin IC20 combos (AID 1671454); details: CRL2098 osteosarcoma cells, drug combinations, stronger effect = higher value;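 also: cells exposed for 96 h before readout; 0% = vehicle DMSO and 100% = killing by high DMSO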
# [14] = HD-MB03 medulloblastoma cell growth inhibition, synergistic combos for chromothripsis tumors, BGB or cisplatin IC20 combos (AID 1671455; in the data active = inhibition above about 83%;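 also: 0% = vehicle DMSO and 100% = high DMSO as cytotoxic control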); details: HD-MB03 medulloblastoma cells, stronger effect = higher value
# [15] = UWB1.289 ovarian carcinoma cell growth inhibition, synergistic combos for chromothripsis tumors, BGB or cisplatin combos (AID 1671456); details: UWB1.289 ovarian carcinoma cells, stronger effect = higher value;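 also: cells exposed to compound for four days; 0% = vehicle DMSO and 100% = killing by high DMSO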
# [16] = MDA-MB-436 breast carcinoma cell growth inhibition, synergistic combos for chromothripsis tumors, BGB or cisplatin combos (AID 1671458; call rule not given here;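 also: cells exposed for 96 hours; 0% = vehicle DMSO and 100% = killing by high DMSO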); details: MDA-MB-436 breast carcinoma growth inhibition, drug combinations, stronger effect = higher value
# [17] = growth inhibition of BT084 medulloblastoma cells, cell-based, ICGC_MB145, cisplatin and BGB IC40 combos (AID 1671461); details: drug combinations, stronger effect = higher value;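 also: cells exposed to drugs for 96 hours; 0% = vehicle DMSO and 100% = high DMSO full killing control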
# [18] = growth inhibition of RCMB18 medulloblastoma cells, cell-based, cisplatin and BGB IC40 combos (AID 1671462); details: stronger effect = higher value;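 also: cells exposed to compound for four days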
# [19] = growth inhibition of CRL1545 osteosarcoma cells, cell-based, cisplatin and BGB IC20 combos (AID 1671464); details: stronger effect = higher value;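 also: cells exposed to compound for 96 hours before readout; 0% = vehicle DMSO and 100% = high DMSO killing control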
# [20] = stronger effect = lower value, cell number ratio, induced over uninduced
# [21] = measured here: relative caspase fold change +Dox/-Dox
# [22] = measured here: total cells with miR-34 induction, stronger effect = lower value
# [23] = measured here: total cells without miR-34 induction
# [24] = MELAS cybrid survival, CellTiter-Glo 48 h, stronger effect = higher value
# [25] = Rieske KO mouse fibroblast survival, CellTiter-Glo 72 h
# [26] = measured here: combination with BGB IC40, at 0.05 µM
# [27] = measured here: with BGB IC20 combination, at 0.5 µM
# [28] = measured here: with cisplatin IC20 combination, at 0.5 µM
# [29] = measured here: combination with cisplatin, at 0.5 µM
smiles,measurement,setting,value
CCOC(=O)CCNc1cc(N2CCc3ccccc3CC2)nc(-c2ccccn2)n1,AC50,[1],2.95 µM (active)
same,AC50,[2],3.32 µM (active)
same,AC50,[3],14.8 µM (active)
same,AC50,[4],5.25 µM (active)
same,IC50,[5],8.33 µM (active)
same,fold change,[6]; [20],0.698 (active)
same,fold change,[6]; [21],1.37
same,cell count,[6]; [22],3830
same,cell count,[6]; [23],5480
same,z-score,[7]; [24],-0.444 (inactive)
same,z-score,[7]; [25],-0.225
COc1ccc(C(=O)C2CCN(CC(=O)N(Cc3nc4c(c(=O)[nH]3)COCC4)CC3CC3)CC2)cc1,outcome,[1],inactive
same,outcome,[2],inactive
same,outcome,[3],inactive
same,outcome,[4],inactive
same,outcome,[5],inactive
same,inhibition,"[8]; at 0.5 µM, stronger effect = higher value",-26.8% (inactive)
same,inhibition,"[8]; measured here: combination with BGB IC20, at 0.005 µM",-22.7%
same,inhibition,"[8]; measured here: combination with BGB IC40, at 0.005 µM",-42.7%
same,inhibition,[8]; [26],-55.1%
same,inhibition,"[8]; measured here: combination with cisplatin, at 0.5 µM, stronger effect = higher value",-22.8%
same,inhibition,"[8]; measured here: combination with cisplatin, at 5 µM, stronger effect = higher value",-44.7%
same,inhibition,"[9]; BGB combo, at 5 µM",-14.7%
same,inhibition,[9]; at 0.5 µM,19.2% (inactive)
same,inhibition,"[9]; cisplatin combo, at 5 µM",9.88%
same,inhibition,[9]; [27],15.5%
same,inhibition,[9]; [28],24.9%
same,inhibition,"[9]; single agent, at 5 µM",15.7%
same,inhibition,"[10]; BGB IC20 combo, at 0.005 µM",-9.62%
same,inhibition,"[10]; BGB IC40 combo, at 0.005 µM",-29.7%
same,inhibition,"[10]; BGB IC40 combo, at 0.05 µM",-4.73%
same,inhibition,[10]; at 0.5 µM,-22.8% (inactive)
same,inhibition,"[10]; cisplatin combo, at 0.05 µM",-10.1%
same,inhibition,"[10]; cisplatin combo, at 0.5 µM",-15%
same,inhibition,"[10]; cisplatin combo, at 5 µM",-26%
same,inhibition,"[10]; measured here: 5 uM single agent, at 5 µM",-16%
same,inhibition,[11]; at 0.5 µM,-33% (inactive)
same,inhibition,[11]; [26],-55.7%
same,inhibition,[11]; [29],-42.4%
same,inhibition,"[11]; measured here: combination with cisplatin, at 5 µM",-67.1%
same,inhibition,[12]; at 0.5 µM,14.2% (inactive)
same,inhibition,"[12]; measured here: with BGB IC20, at 0.5 µM",33.7%
same,inhibition,"[12]; measured here: with BGB IC20, at 5 µM",10.5%
same,inhibition,"[12]; measured here: with cisplatin IC20, at 0.5 µM",-3.3%
same,inhibition,"[12]; measured here: with cisplatin IC20, at 5 µM",4.94%
same,inhibition,"[12]; single agent, at 5 µM",15.4%
same,inhibition,[13]; at 0.5 µM,-25.5% (inactive)
same,inhibition,"[13]; measured here: combination with BGB at IC20, at 0.5 µM",-15.2%
same,inhibition,"[13]; measured here: combination with cisplatin at IC20, at 0.5 µM",-29.9%
same,inhibition,[14]; at 0.5 µM,-6.43% (inactive)
same,inhibition,"[14]; measured here: combo with BGB at IC20, at 0.5 µM",-11.5%
same,inhibition,"[14]; measured here: combo with cisplatin at IC20, at 0.5 µM",-4.57%
same,inhibition,[15]; at 0.5 µM,0.15% (inactive)
same,inhibition,"[15]; measured here: inhibition with BGB combination, at 0.05 µM",-7.89%
same,inhibition,"[15]; measured here: inhibition with cisplatin combination, at 0.05 µM",-13.7%
same,inhibition,[16]; at 0.5 µM,-12.3% (inactive)
same,inhibition,"[16]; measured here: BGB combination, at 0.5 µM",-9.1%
same,inhibition,"[16]; measured here: BGB combination, at 5 µM",-21.6%
same,inhibition,"[16]; measured here: cisplatin combination, at 0.5 µM",-32.8%
same,inhibition,"[16]; measured here: cisplatin combination, at 5 µM",-17.8%
same,inhibition,[17]; at 0.5 µM,-24.2% (inactive)
same,inhibition,"[17]; cisplatin combination, at 0.5 µM",-30.1%
same,inhibition,"[17]; cisplatin combination, at 5 µM",-190%
same,inhibition,"[17]; measured here: BGB IC40 combination 0.05 uM, at 0.05 µM",-40%
same,inhibition,"[17]; single agent, at 5 µM",-16.6%
same,inhibition,[18]; at 0.5 µM,-19.3% (inactive)
same,inhibition,"[18]; cisplatin combo, at 5 µM",-12.1%
same,inhibition,"[18]; measured here: BGB IC40 combination, at 0.05 µM",-3.95%
same,inhibition,[18]; [29],-13.9%
same,inhibition,"[18]; single agent, at 5 µM",8.88%
same,inhibition,[19]; at 0.5 µM,9.43% (inactive)
same,inhibition,[19]; [27],5.59%
same,inhibition,[19]; [28],9.92%
same,inhibition,"[19]; single agent, at 0.05 µM",-39.6%
same,inhibition,"[19]; single agent, at 5 µM",-10.3%
Cc1cc(Nc2ncc(Cl)c(Nc3ccccc3S(=O)(=O)C(C)C)n2)c(OC(C)C)cc1C1CCNCC1,AC50,[1],2.95 µM (active)
same,AC50,[2],1.32 µM (active)
same,AC50,[3],0.934 µM (active)
same,AC50,[4],1.66 µM (active)
same,IC50,[5],3.32 µM (active)
same,fold change,[6]; [20],0.935 (inactive)
same,fold change,[6]; [21],0.748
same,cell count,[6]; [22],3290
same,cell count,[6]; [23],3520
same,z-score,[7]; [24],-0.455 (inactive)
same,z-score,[7]; [25],-0.428
